Assay results reported in PubChem BioAssay (Tox21).
Inconclusive results are not listed. The source made the active and inactive calls. Calls follow the shape of the dose curve; as a rule, active = well fitted inhibition curve with a large enough effect in the signal ratio in the repeat runs (not every such curve was filed as active); inconclusive = weak or mixed curves, or effect the other way; inactive = no such curve, though single readings can be large or run the other way; the % refers to the signal ratio.

What follows are compounds tested against Peroxisome proliferator-activated receptor delta (Homo sapiens) (UniProt Q03181) (assay: qHTS assay to identify small molecule antagonists of the peroxisome proliferator-activated receptor delta (PPARd) signaling pathway (AID 743215;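 also: cells stimulated with agonist L165041 at 300 nM final during compound exposure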)). Conditions: HEK293H PPARd-UAS-bla, beta-lactamase FRET ratio, antagonist, 17 h; series mostly up to 62 µM.
From the text: U.S. Tox21 Program National Center for Advancing Translational Sciences [NCATS] NIH Chemical Genomics Center [NCGC] U.S. Environmental Protection Agency [EPA] National Institutes of Environmental Health Sciences [NIEHS] National Toxicology Program [NTP] U.S. Food and Drug Administration [FDA] Tox21 Assay Overview: The peroxisome proliferator-activated receptors (PPARs) are lipid-activated transcription factors of the nuclear receptor superfamily with three distinct subtypes namely PPAR alpha, PPAR delta (PPARd) and PPAR gamma. All these subtypes heterodimerizes with Retinoid X receptor (RXR) and have different physiological functions. […] To identify the compounds that inhibit PPAR-delta signaling, GeneBLAzer PPAR delta UAS-bla HEK293H cell line (Invitrogen, Carlsbad, CA, USA) containing a beta-lactamase reporter gene under the control of an Upstream Activator Sequence (UAS) was used to screen the Tox21 compound library.
Tox21 Assay Protocol Summary: PPARd-bla cells were dispensed at 3000 cells/5uL/well in 1536-well black wall/clear bottom plates using a Multidrop Combi (Thermo Fisher Scientific, Waltham, MA) dispenser. After the assay plates were incubated at 37 C and 5% CO2 for 5 h, 23 nL of compounds dissolved in DMSO, positive controls or DMSO only was transferred to the assay plate by a Pintool station (Kalypsys, San Diego, CA), followed by addition of 1ul L165041 (300 nM, final concentration in the wells). The assay plates were incubated at 37 C for 17 h, and then 1 uL of LiveBLAzerTM B/G FRET substrate was added using a Bioraptr Flying Reagent Dispenser (FRD) workstation (Beckman Coulter, Indianapolis, IN, USA). The assay plates were incubated at room temperature for 2 h and fluorescence intensity was measured by an Envision plate reader (PerkinElmer, Shelton, CT).

Chain of Peroxisome proliferator-activated receptor delta (Homo sapiens) (Q03181 whole entry, looked up): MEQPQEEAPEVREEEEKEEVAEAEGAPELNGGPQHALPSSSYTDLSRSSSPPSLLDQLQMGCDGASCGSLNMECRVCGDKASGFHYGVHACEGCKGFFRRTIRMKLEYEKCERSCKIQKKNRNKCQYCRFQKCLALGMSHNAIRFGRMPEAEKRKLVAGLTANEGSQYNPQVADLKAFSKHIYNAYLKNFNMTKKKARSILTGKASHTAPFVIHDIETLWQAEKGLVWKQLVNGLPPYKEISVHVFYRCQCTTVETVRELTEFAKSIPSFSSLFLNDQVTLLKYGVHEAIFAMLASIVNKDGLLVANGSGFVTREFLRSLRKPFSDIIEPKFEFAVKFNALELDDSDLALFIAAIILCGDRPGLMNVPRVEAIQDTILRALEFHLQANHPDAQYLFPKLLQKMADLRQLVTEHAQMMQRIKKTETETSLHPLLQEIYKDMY

Row | SMILES | outcome
1 | O=C(O)CCCCCCCCC(=O)O | inactive
2 | CCNc1ccccc1 | inactive
3 | CC1(C)CC(N)CC(C)(CN)C1 (stereo not given) | inactive
4 | CC(=O)OCc1ccccc1 | inactive
5 | Cc1ccc(C(C)C)c(O)c1 | inactive
6 | CCCCCCCCCCN | inactive
7 | CC(=O)c1ccc(O)cc1 | inactive
8 | Nc1ccc(Cl)c(N)c1 | inactive
9 | COc1cc(OC)c(C(=O)CCCN2CCCC2)c(OC)c1 | inactive
10 | CC(C)OC(=O)COc1ccc(Cl)cc1Cl | inactive
11 | CCOCC(=O)O | inactive
12 | O=C1C(c2[nH]c3ccccc3c2O)=Nc2ccccc21 | inactive
13 | Cc1ccc(S(=O)(=O)N=C=O)cc1 | inactive
14 | CCCCCC(=O)O | inactive
15 | Clc1ccccn1 | inactive
16 | CSc1ccc(Cl)cc1 | inactive
17 | CC(C)CC(C)O (stereo not given) | inactive
18 | CCNC(=S)NCC | inactive
19 | O=c1[nH]cnc2[nH]ncc12 | inactive
20 | COc1ccc([N+](=O)[O-])cc1N | inactive

Row | SMILES | outcome
21 | CN(C)CCOC(=O)COc1ccc(Cl)cc1 | inactive
22 | CC(C)(C)c1cc(Cc2cc(C(C)(C)C)c(O)c(C(C)(C)C)c2)cc(C(C)(C)C)c1O | inactive
23 | NCCN1CCNCC1 | inactive
24 | NCCNCCN | inactive
25 | CC(CCl)OP(=O)(OC(C)CCl)OC(C)CCl (stereo not given) | inactive
26 | CCCCOC(=O)c1ccc(N)cc1 | inactive
27 | CC(C)CCCCCCCOC(=O)CCCCC(=O)OCCCCCCCC(C)C | inactive
28 | CC(=O)CCC=C(C)C | inactive
29 | COC(=O)c1cccnc1 | inactive
30 | COc1ccccc1OCC(O)CO (stereo not given) | inactive
31 | CCCCCCCCCCCC(=O)OC | inactive
32 | COc1ccc(C)cc1N | inactive
33 | CCCCCCC=O | inactive
34 | Nc1nc(N)nc(-c2ccccc2)n1 | inactive
35 | CC(=O)OC1CC(C)OC(C)O1 (stereo not given) | inactive
36 | O=C(O)c1cc2ccccc2cc1O | inactive
37 | O=C(OCC1CCC2OC2C1)C1CCC2OC2C1 (stereo not given) | inactive
38 | CCCCCCCCCCCCCCCCO | inactive
39 | O=C(O)/C=C/C(=O)O | inactive
40 | Cc1ccc([N+](=O)[O-])cc1S(=O)(=O)O | inactive
